Out of some 310,000 compounds screened, about 14,000 (4.5%) showed an effect of 50% or more. Effects have a minus sign here. This is one part of a sample in which strong results are shown more often than they occur. Where a SMILES comes first, the peptide text is derived from it.

Data on 44 molecules can be found in paper PMC4336329 (PLoS ONE, 2015).
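Also: peak tail current of the secondary pulse compared with the same well before compound.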

Sequence of human ether-à-go-go-related gene (hERG) potassium channel (Q12809 whole entry, looked up): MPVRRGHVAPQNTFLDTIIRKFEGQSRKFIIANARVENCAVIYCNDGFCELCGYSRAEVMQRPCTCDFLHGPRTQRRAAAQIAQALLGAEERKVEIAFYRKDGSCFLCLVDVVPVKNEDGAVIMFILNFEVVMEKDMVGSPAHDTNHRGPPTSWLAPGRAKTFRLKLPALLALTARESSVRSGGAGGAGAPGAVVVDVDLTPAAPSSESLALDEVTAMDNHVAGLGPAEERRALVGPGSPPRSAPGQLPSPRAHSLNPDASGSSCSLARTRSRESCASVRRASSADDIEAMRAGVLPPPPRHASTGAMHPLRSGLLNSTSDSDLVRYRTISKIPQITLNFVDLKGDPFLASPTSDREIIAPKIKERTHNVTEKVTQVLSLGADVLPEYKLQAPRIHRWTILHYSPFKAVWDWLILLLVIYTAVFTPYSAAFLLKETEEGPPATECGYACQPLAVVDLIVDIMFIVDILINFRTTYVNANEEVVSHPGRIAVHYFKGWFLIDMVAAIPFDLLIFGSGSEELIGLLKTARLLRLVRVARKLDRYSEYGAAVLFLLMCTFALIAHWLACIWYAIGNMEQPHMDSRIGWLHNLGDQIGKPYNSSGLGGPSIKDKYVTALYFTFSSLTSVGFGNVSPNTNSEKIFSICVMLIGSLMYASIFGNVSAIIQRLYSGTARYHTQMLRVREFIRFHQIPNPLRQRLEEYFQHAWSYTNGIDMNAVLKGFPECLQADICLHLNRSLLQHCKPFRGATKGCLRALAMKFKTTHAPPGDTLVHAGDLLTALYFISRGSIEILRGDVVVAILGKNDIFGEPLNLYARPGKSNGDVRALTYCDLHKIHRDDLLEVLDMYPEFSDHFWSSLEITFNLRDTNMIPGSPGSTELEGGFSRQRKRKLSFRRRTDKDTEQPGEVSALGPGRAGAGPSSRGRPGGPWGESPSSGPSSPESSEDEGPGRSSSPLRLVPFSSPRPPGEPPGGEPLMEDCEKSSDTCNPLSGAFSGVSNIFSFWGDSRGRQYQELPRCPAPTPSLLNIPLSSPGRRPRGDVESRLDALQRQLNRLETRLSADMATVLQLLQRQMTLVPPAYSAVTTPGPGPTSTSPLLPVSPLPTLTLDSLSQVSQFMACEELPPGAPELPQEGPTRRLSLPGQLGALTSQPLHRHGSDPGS

This assay addresses human ether-à-go-go-related gene (hERG) potassium channel (human, UniProt Q12809). Description: primary screen, population patch clamp on CHO cells stably expressing hERG; higher = less effect of the substance. The method, then:
Briefly, Chinese hamster ovary (CHO) cells stably expressing the hERG channel were dislodged from tissue culture flasks and dispensed into PPC plates. […] During the recording, background leak currents were estimated by a 100 ms step to -80 mV from an initial holding potential of -70 mV and subtracted from the subsequent current measurement. The campaign was conducted in two phases using slight differences in recording protocol. In the first phase, the initial voltage pulse used a 100 ms step to -30 mV from a holding potential of -70 mV, a 2 s conditioning step to +25 mV, and a 2 s test step to -30 mV. During the second phase of the screen, the potential during the conditioning step was raised to +45 mV. In both phases of the campaign, a secondary voltage pulse was applied using the same parameters as the second phase initial pulse. The initial and secondary pulses were applied in the absence of compound, and upon application of 1 μM and 10 μM test concentrations. […]
With `COc1ccc(Cl)cc1C(=O)NCCCN1CCOCC1`, the “hERG current change (%, negative = inhibition) at 10uM” value came to 9.16%. For the molecule `Cc1ccc(C)c2sc(N)nc12`, the “hERG current change (%, negative = inhibition) at 10uM” value worked out at 22.6%. Consider `CCN1CCN(c2cc(C)c3cc(NC(=S)N4CCCCC4)ccc3n2)CC1`, for which the “hERG current change (%, negative = inhibition) at 10uM” value is on record as -50.1%. For `Cc1ccccc1NS(=O)(=O)c1ccc(C)c(C(=O)N2CCOCC2)c1`, the “hERG current change (%, negative = inhibition) at 10uM” value was 1.47%.

Consider `COc1ccc2c(C)c(CCC(=O)NC3CC3)c(=O)oc2c1C`, for which the “hERG current change (%, negative = inhibition) at 10uM” value was 14.4%.

For the molecule `CN(Cc1cccc(Cl)c1Cl)CC(O)COc1ccccc1.O=C(O)C(=O)O` (centres unmarked), the “hERG current change (%, negative = inhibition) at 10uM” value worked out at -12%. In the case of `CN1CCN(c2ccc(S(=O)(=O)N3CCCCC3)cc2NC(=O)Cc2ccc(Cl)cc2)CC1`, the “hERG current change (%, negative = inhibition) at 10uM” value was -72%. To `COc1ccc(-c2nc3ccccn3c2NCc2ccc3c(c2)OCO3)cc1` belongs -82.4%; to `O=C(c1nn(Cc2ccccc2)c(=O)c2ccccc12)N1CCN(C/C=C/c2ccccc2)CC1`, -57.7%; to `CC(C)C(NC(=O)c1ccc(C(C)(C)C)cc1)C(=O)NC1=NCCS1` (centres unmarked), -6.13%. In the case of `c1ccc2nc3c(nc2c1)[nH]c1ccccc13`, the “hERG current change (%, negative = inhibition) at 10uM” value turned out to be -15%. Take `CCOC(=O)c1cccc(NC(=O)CCc2nnc3ccc(N4CCCCC4)nn23)c1`: the “hERG current change (%, negative = inhibition) at 10uM” value was 7.86%. Regarding `CC(=O)N1CCc2cc(S(=O)(=O)CCC(=O)NCc3ccc(F)cc3)ccc21`, the “hERG current change (%, negative = inhibition) at 10uM” value is listed as -13.8%. With `CC(=O)NC(Cc1ccccc1)C(=O)NC(Cc1ccccc1)C(=O)O` (stereo not drawn) (Ac-Phe-Phe-OH; configuration not given here), the “hERG current change (%, negative = inhibition) at 10uM” value was 10.4%. Regarding `CN(C)C=O.O=C(COC(=O)c1ccc(S(=O)(=O)N2CCCC2)cc1)Nc1cccnc1Cl`, the “hERG current change (%, negative = inhibition) at 10uM” value amounted to 7.25%. For the molecule `O=C(Nc1cccc(S(=O)(=O)N2CCOCC2)c1)c1ccc(N2CCCC2=O)cc1`, the “hERG current change (%, negative = inhibition) at 10uM” value worked out at 8.25%. `CC(=O)c1ccccc1NS(=O)(=O)c1c(C)nn(-c2ccccc2)c1C`: the “hERG current change (%, negative = inhibition) at 10uM” value is 3.03%. Turning to `COc1ccc(S(=O)(=O)Cc2ccc(C(=O)N3CCN(Cc4ccccc4)CC3)o2)cc1`, the “hERG current change (%, negative = inhibition) at 10uM” value is recorded as -33.1%. For `O=C(NN1C(=O)c2ccccc2NC1c1ccco1)c1ccc(Br)cc1` (centres unmarked), the “hERG current change (%, negative = inhibition) at 10uM” value was -76.6%. As to `CC(C)(C)c1nc(CN2CCCCC2)cc(CN2CCCCC2)c1O`, the “hERG current change (%, negative = inhibition) at 10uM” value is reported as -24.2%. Turning to `Cc1c(C)c2ccc(OCC(=O)NCCCn3ccnc3)cc2oc1=O`, the “hERG current change (%, negative = inhibition) at 10uM” value is listed as 14%.

Take `CCCCc1c(O)nc(SCC(=O)N2CCOCC2)n(-c2ccccc2OC)c1=O`: the “hERG current change (%, negative = inhibition) at 10uM” value is listed as 7.27%.

As for `CC(C)NC(=O)c1ccc(S(=O)(=O)N(C)C)cc1`, the “hERG current change (%, negative = inhibition) at 10uM” value is 0.0301%. As for `Cn1c(N)c(C(=O)COC(=O)/C=C/c2ccc(OC(F)F)cc2)c(=O)n(C)c1=O`, the figure is 3.23%.

Take `Cc1nnc(NC(=O)CSc2nnc(-c3ccc(S(=O)(=O)N4CCCC4)cc3)n2C)s1`: the “hERG current change (%, negative = inhibition) at 10uM” value was -3.39%. `COC(=O)Cc1cc(=O)n(-c2nc3ccccc3[nH]2)[nH]1`: the “hERG current change (%, negative = inhibition) at 10uM” value was -23.3%.

On to `CCn1cc(C(=O)NCC(OC)OC)c(=O)c2cc(S(=O)(=O)N3CCC(C)CC3)ccc21`, for which the “hERG current change (%, negative = inhibition) at 10uM” value turned out to be -28.8%. As for `CC(NC(=O)c1ccc(Cl)c(S(=O)(=O)N2CCCCCC2)c1)c1cccnc1` (centres unmarked), the “hERG current change (%, negative = inhibition) at 10uM” value is listed as -52.3%.

Turning to `O=C(CSc1nnc2c(Cl)cc(C(F)(F)F)cn12)NCc1ccc(F)cc1`, the “hERG current change (%, negative = inhibition) at 10uM” value is -4.27%. For `C=CCc1ccc(OCc2ccc(C(=O)OC)o2)c(OC)c1`, the “hERG current change (%, negative = inhibition) at 10uM” value was -12.1%. As for `COc1ccc(OC)c(S(=O)(=O)N2CCCC(C(=O)NCCN3CCOCC3)C2)c1` (centres unmarked), the “hERG current change (%, negative = inhibition) at 10uM” value is 21.2%. Consider `O=C(OCC(O)COc1ccccc1)c1ccc([N+](=O)[O-])cc1` (centres unmarked), for which the “hERG current change (%, negative = inhibition) at 10uM” value was -7.79%.

With `CCCN(Cc1ccccc1)C(=S)Nc1ccc(OCC)cc1`, the “hERG current change (%, negative = inhibition) at 10uM” value came out at -35.8%. As for `COc1ccc(N2CCN(C(=O)COC(=O)CCOc3cc(C)ccc3C)CC2)cc1`, the “hERG current change (%, negative = inhibition) at 10uM” value is 0.516%. With `CCCc1cc(=O)n(-c2nc3ccccc3s2)[nH]1`, the “hERG current change (%, negative = inhibition) at 10uM” value is 11.2%. On to `O=C(O)C1CC(=O)N(c2ccc(F)c(F)c2)C1` (centres unmarked), for which the “hERG current change (%, negative = inhibition) at 10uM” value is given as 13%.

For `O=C(CCC(=O)N1CCN(S(=O)(=O)c2ccccc2)CC1)NC1CCCc2ccccc21` (centres unmarked), the “hERG current change (%, negative = inhibition) at 10uM” value is listed as -13.5%. On to `CCC(=O)Oc1ccc2c(c1)OC1(OC(C)=O)OC(C)CC1=C2C` (centres unmarked), for which the “hERG current change (%, negative = inhibition) at 10uM” value worked out at -5.19%. `O=C(CCN1C(=O)COc2ccccc21)N1CCCCC1`: the “hERG current change (%, negative = inhibition) at 10uM” value turned out to be -6.49%. `S=C(NCCN1CCOCC1)Nc1ccc(Br)cc1`: the “hERG current change (%, negative = inhibition) at 10uM” value is listed as 5.71%. Regarding `O=C(NC(=O)c1ccc(F)cc1)Nc1nc(-c2cccs2)cc(C(F)(F)F)n1`, the “hERG current change (%, negative = inhibition) at 10uM” value is reported as 12.2%. As for `CC1C=CCC2C(=O)N(c3ccc(Cl)cc3O)C(=O)C12` (centres unmarked), the “hERG current change (%, negative = inhibition) at 10uM” value is on record as -2.47%. As for `Cc1nn(C(C)C(=O)NCCN2CCCCCC2)c(=O)c2nn(-c3ccccc3)c(C)c12` (centres unmarked), the figure is 21.6%; as for `Cn1cc(/C=N\NC(=O)C2COc3ccccc3O2)c2ccccc21` (centres unmarked), 9.62%.
